Source: PubChem (Broad Institute)
C diff HTS: inhibitors of Clostridium difficile growth; Clostridium difficile clinical isolate growth, OD600, 24 h; active compounds read low; growth activity, negative = inhibition, % at 16 µg/mL (by protocol); actives 0.25% (n = 86,000);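 active means mean growth activity at or below -80% and every replicate also at or below -80%; inconclusive means mean at or below -80% but some replicate above -80%; inactive means mean growth activity above -80%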;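 further: 0% = DMSO wells and -100% = levofloxacin 16 µg/mL wells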
T cruzi growth-1: T. cruzi proliferation inhibition | inhibition, % at 8.34 µM | T. cruzi beta-gal in NIH3T3, GalScreen luminescence, 90 h | actives 5.9% (n = 77,000);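 active means mean inhibition above about 93%, with at least 55% of replicates each passing it, limit read from the data, passing the limit was not always enough; inconclusive means only one of those two conditions holds; inactive means neither condition holds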
Pf Dd2 growth: P. falciparum Dd2 growth inhibition; SYBR Green, 72 h; active compounds read low; activity change, % at 10 µM; AID 1159554; actives 2.3% (n = 94,000); in the data active means activity change below about -80%; inconclusive means no clear call, values can overlap the other calls
T cruzi growth-2: inhibitors of T. cruzi proliferation; T. cruzi beta-gal in NIH3T3, GalScreen luminescence, 90 h; actives 72% (n = 5,600); inhibition, % at 8.35 µM; shares compounds with T cruzi growth-1;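 active means mean replicate inhibition above about 95% and at least 55% of replicates individually reaching it, limit read from the data; inconclusive means only one of the two criteria is met; inactive means neither criterion is met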
T cruzi growth-3: inhibitors of T. cruzi proliferation; actives 21% (n = 5,600); T. cruzi beta-gal in NIH3T3, GalScreen luminescence, 90 h; inhibition, % at 2.09 µM; shares compounds with T cruzi growth-1;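 active means mean inhibition above about 95%, with at least 55% of replicates also reaching it, limit read from the data; inconclusive means meets just one of the two conditions; inactive means meets neither condition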;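 further: plate controls were neutral control median for no effect and positive control median for full effect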
3T3 cytotox: cytotoxicity in mouse NIH/3T3 fibroblasts | shares compounds with T cruzi growth-1 | NIH/3T3 viability, CellTiter-Glo ATP luminescence, 90 h | cytotoxicity (signal decrease), % at 8.35 µM | actives 14% (n = 5,600);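 active means mean signal decrease across replicates above about 35% based on untreated-well scatter, with enough replicates individually passing, limit read from the data; inconclusive means no rule stated though some were filed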;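 further: 0% = median of neutral control wells and 100% = median of positive control wells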
NIH3T3 tox 2: NIH/3T3 (mouse) viability loss | shares compounds with T cruzi growth-1 | NIH/3T3 viability, CellTiter-Glo ATP luminescence, 90 h | inhibition, % at 24.9 µM | actives 56% (n = 5,600);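 active means mean loss of cell viability signal at or above a set limit, and enough replicates individually reaching it; inconclusive means meets only the mean limit or only the replicate share; inactive means meets neither condition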;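 further: 0% = median of neutral control wells and 100% = median of positive control wells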
* = called active by the depositor; u = inconclusive; x = no result given. Only some compounds are listed: those with a hit (about 6.7% of all), similar ones and a draw of the others.

SMILES	C diff HTS	T cruzi growth-1	Pf Dd2 growth	T cruzi growth-2	T cruzi growth-3	3T3 cytotox	NIH3T3 tox 2
CN1C(=O)c2cc(NC(=O)c3ccc(F)c(F)c3)ccc2OC[C@@H]2O[C@H](CC(=O)N[C@@H]3CCN(Cc4ccccc4)C3)CC[C@@H]21	1	108*	x	u	87	13	54*
C[C@@H]1CN([C@@H](C)CO)S(=O)(=O)c2ccc(C3=CCCCC3)cc2O[C@H]1CN(C)C(=O)Cc1ccccc1	-9	u	-43	105*	41	53*	52*
O=C(Cc1ccccn1)N[C@H]1C=C[C@@H](CC(=O)N2CCCCC2)O[C@H]1CO	2	-65	2	x	x	x	x
C[C@H]1CN([C@@H](C)CO)S(=O)(=O)c2ccc(/C=C/c3ccccc3)cc2O[C@H]1CN(C)C(=O)NC1CCCCC1	-12	128*	-64	101*	89	-1	49*
C[C@@H]1CCCCO[C@H](CN(C)S(=O)(=O)c2ccc(F)cc2)[C@@H](C)CN([C@@H](C)CO)C(=O)c2cc(NC(=O)Cc3ccccc3)ccc2O1	x	90	-76	x	x	x	x
C[C@@H]1CN([C@@H](C)CO)S(=O)(=O)c2ccc(C#CC(C)(C)O)cc2O[C@H]1CN(C)Cc1ccc(-c2ccccc2)cc1	8	118*	-56	91	113*	116*	107*
C[C@@H]1CCCCO[C@H](CN(C)Cc2ccc(C(F)(F)F)cc2)[C@@H](C)CN([C@H](C)CO)C(=O)c2cc(NC(=O)C3CCCCC3)ccc2O1	3	70	-28	x	x	x	x
OC[C@@H]1[C@@H](c2ccc(C#CC3(O)CCCC3)cc2)[C@@H]2CN(Cc3ccccc3F)CCCCN12	1	21	-29	x	x	x	x
C[C@@H]1CCCCO[C@@H](CN(C)C(=O)Nc2ccccc2)[C@@H](C)CN([C@@H](C)CO)C(=O)c2cc(NC(=O)Nc3cccc4ccccc34)ccc2O1	-2	x	u	x	x	x	x
O=S(=O)(c1ccccc1)N1CC[C@@H]2[C@H](CO)Nc3ccc(C#Cc4cccc(F)c4)cc3[C@@H]21	32	u	-26	101*	111*	46*	59*
CN1C(=O)c2cc(NC(=O)c3cccc(Cl)c3)ccc2OC[C@H]2O[C@@H](CC(=O)NC3CCCCC3)CC[C@H]21	-2	107*	-10	104*	45	27	38*
COc1cccc(-c2ccc3c(c2)[C@H]2[C@H](CCN2S(=O)(=O)c2ccc(F)cc2)[C@@H](CO)N3C)c1	3	88	-4	x	x	x	x
CCCC#Cc1cnc2c(c1)C(=O)N([C@@H](C)CO)C[C@@H](C)[C@H](CN(C)C(=O)Nc1ccccc1F)O2	-2	u	-57	115*	89	-5	39*
C[C@@H]1CN([C@@H](C)CO)S(=O)(=O)c2ccc(-c3ccc(C#N)cc3)cc2O[C@@H]1CN(C)CC1CC1	-3	-38	-77	x	x	x	x
COc1ccc(CN2C[C@H](C)[C@@H](OC)CN(C)C(=O)c3cc(NC(=O)c4nc5ccccc5s4)ccc3OC[C@H]2C)cc1	x	x	-75	x	x	x	x
COc1ccc(NC(=O)Nc2ccc3c(c2)C(=O)N([C@@H](C)CO)C[C@H](C)[C@@H](CN(C)S(=O)(=O)c2cccs2)O3)cc1	-5	-18	14	x	x	x	x
COc1ccccc1NC(=O)Nc1ccc2c(c1)C(=O)N(C)C[C@@H](OC)[C@H](C)CN(C)[C@H](C)CO2	x	11	-15	x	x	x	x
N#C[C@@H]1[C@H](c2ccc(C#Cc3ccccc3F)cc2)[C@@H](CO)N1C(=O)C1CCCC1	26	x	-59	x	x	x	x
C[C@@H]1CN([C@@H](C)CO)S(=O)(=O)c2ccc(C#Cc3ccc(F)cc3)cc2O[C@H]1CN(C)C	-2	-46	3	x	x	x	x
CC(=O)N1CC2(C1)[C@H](c1ccc(-c3cccc(F)c3)cc1)[C@H](CO)N2CC1CCCC1	5	x	-57	x	x	x	x
C[C@H](CO)N1C[C@H](C)[C@@H](CN(C)C(=O)c2ccc3c(c2)OCO3)Oc2ncc(C3=CCCCC3)cc2C1=O	-5	72	-66	x	x	x	x
COCC#Cc1ccc2c(c1)O[C@H](CN(C)S(=O)(=O)c1cccc(OC)c1)[C@@H](C)CN([C@@H](C)CO)S2(=O)=O	2	58	-41	x	x	x	x
COc1ccc(S(=O)(=O)N(C)C[C@@H]2Oc3c(NC(=O)Nc4ccc5c(c4)OCO5)cccc3C(=O)N([C@H](C)CO)C[C@H]2C)cc1	-8	-1	-37	x	x	x	x
N#Cc1cccc(-c2ccc([C@H]3[C@@H](CO)N4CCCCN(C(=O)Nc5cccc(F)c5)C[C@@H]34)cc2)c1	9	123*	5	105*	89	4	-2
